BoNT-A LC inh2 = blocks Botulinum neurotoxin A light chain protease | actives 0.17% (n = 360,000) | multiplex microsphere protease substrate cleavage, flow cytometry | inhibition, % at 10 µM; further: plate controls were buffer without enzyme for full effect and enzyme alone for no effect
Anthrax LF prot = inhibitors of Bacillus anthracis lethal factor protease. P15917. multiplex microsphere protease cleavage assay, LF. inhibition, % at 10 µM. actives 0.12% (n = 360,000); further: plate controls were buffer without enzyme for full effect and enzyme alone for no effect
Target sequence (P15917 whole entry, looked up): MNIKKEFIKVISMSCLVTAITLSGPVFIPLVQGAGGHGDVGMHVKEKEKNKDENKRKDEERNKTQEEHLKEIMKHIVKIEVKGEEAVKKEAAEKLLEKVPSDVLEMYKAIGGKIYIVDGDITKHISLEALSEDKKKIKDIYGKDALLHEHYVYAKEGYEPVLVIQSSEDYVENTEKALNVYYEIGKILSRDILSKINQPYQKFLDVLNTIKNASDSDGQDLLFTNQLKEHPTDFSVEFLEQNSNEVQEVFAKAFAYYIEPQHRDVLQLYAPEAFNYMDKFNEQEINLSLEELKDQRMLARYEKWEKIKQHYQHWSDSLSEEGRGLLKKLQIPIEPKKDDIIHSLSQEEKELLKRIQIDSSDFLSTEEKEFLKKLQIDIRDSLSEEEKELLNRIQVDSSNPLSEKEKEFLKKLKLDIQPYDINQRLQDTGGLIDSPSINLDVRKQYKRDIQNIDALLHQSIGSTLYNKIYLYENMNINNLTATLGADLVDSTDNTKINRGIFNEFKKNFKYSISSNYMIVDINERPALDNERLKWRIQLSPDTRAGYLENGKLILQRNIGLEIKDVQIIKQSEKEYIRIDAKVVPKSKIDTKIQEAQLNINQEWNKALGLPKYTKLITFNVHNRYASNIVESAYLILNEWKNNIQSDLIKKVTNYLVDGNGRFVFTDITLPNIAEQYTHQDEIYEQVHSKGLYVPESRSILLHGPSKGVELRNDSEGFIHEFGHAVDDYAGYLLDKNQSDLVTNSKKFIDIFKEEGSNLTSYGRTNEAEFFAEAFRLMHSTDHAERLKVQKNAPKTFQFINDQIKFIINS
BoNT F protease = blocks Botulinum neurotoxin F light chain protease; actives 0.22% (n = 360,000); inhibition, % at 10 µM; Multiplex microsphere protease cleavage assay, flow cytometry; AID 588497; in the data active means inhibition above about 35%, passing the limit was not always enough; inconclusive means no clear call, values can overlap the other calls; further: plate controls were buffer without enzyme for full effect and enzyme alone for no effect
SSB-PriA inh = inhibitors of Klebsiella pneumoniae PriA binding to SSB C-terminal tail. AID 1272365. inhibition, % at 33 µM. actives 0.6% (n = 430,000). AlphaScreen SSBct-PriA binding, biotinylated peptide; in the data active means inhibition mostly above about 37%, no sharp cut-off; inactive means mostly below about 20%;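 further: plate controls were negative control peptide for no effect and reference peptide for full effect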
Autofluor counter = counter-screen for toxin protease inhibitors: compound fluorescence; compound autofluorescence counterscreen, microsphere flow cytometry; stronger effect = higher value; AID 624483; fluorescence intensity (concentration not given with the values); actives 3.1% (n = 360,000); in the data active means fluorescence intensity above about 16000; inconclusive means no clear call, values can overlap the other calls
An asterisk follows results filed as active; u = inconclusive; x = no result shown. Only some compounds are listed: those with a hit (about 3.1% of all), similar ones and a draw of the others. Unless noted, no stated cut-off is given here; in the data, active means inhibition above about 30%; inconclusive means no clear call, values can overlap the other calls; inactive means below that.

SMILES | BoNT-A LC inh2 | Anthrax LF prot | BoNT F protease | SSB-PriA inh | Autofluor counter
O=C(NC1CCCCC1)C(Cc1ccccc1)N1C(=O)C2C3CCC(C3)C2C1=O (stereo not given) | 0 | 3 | 2 | -2 | 4201
CSc1ccc(C(O)CNC(=O)C(=O)Nc2cccnc2)cc1 (stereo not given) | x | x | x | -25 | x
CSCCC(=O)Nc1nc(-c2ccccn2)cs1 | -1 | -4 | -4 | -9 | 3269
CC(Nc1cc(N2CCNCC2)ccc1[N+](=O)[O-])c1ccccc1 (stereo not given) | -1 | -2 | -13 | 13 | 2230
CSc1nn(CC(=O)Nc2ccc(C)cc2Cl)c(N)c1-c1nc(-c2ccc3c(c2)OCO3)no1 | x | x | x | -1 | x
Cc1ccc2nsnc2c1S(=O)(=O)NCc1cccnc1 | -1 | -2 | -3 | -15 | 22869*
Cc1n(CC(O)COCc2ccccc2)c2ccccc2[n+]1C (stereo not given) | -2 | -2 | -1 | -17 | 23714*
Cc1ccc(CS(=O)(=O)CCC(=O)NCCc2ccccc2)cc1 | 0 | 1 | 10 | -1 | 3901
CCOc1ccc(-n2c(-c3ccc(F)cc3)nc(=S)c3c2CCCC3)cc1 | x | x | x | 12 | x
CSc1nc2nccc(-c3ccc(Cl)cc3)n2n1 | 0 | -3 | -10 | 12 | 2518
CC1CC(=O)c2cnc(N)nc2C1 (stereo not given) | -2 | -11 | -4 | 13 | 22837*
Cc1cccc(CSc2nc3c(oc4ccccc43)c(=O)n2-c2ccccc2C)c1 | x | x | x | 7 | x
N#Cc1c(N2CCCCC2)nc(N2CCCCC2)c2c1CCN(Cc1ccccc1)C2 | u | 12 | -1 | -6 | 18858*
Cc1cc(C)cc(-n2ccnc2SCC(=O)Nc2ccc(F)cc2F)c1 | x | x | x | 47* | x
Cc1ccccc1OCCCCCNCCO | 0 | -2 | -12 | -30 | 11071
O=C(CSc1nnc(-c2ccccc2Cl)o1)Nc1ccc2c(c1)OCCO2 | 1 | -4 | 0 | -2 | 19436*
O=c1c(=Cc2ccco2)sc2n1CN(c1cccc(Br)c1)CN=2 | x | x | x | -1 | x
O=P(Cc1ccccc1O)(c1ccccc1)c1ccccc1 | -2 | 1 | -17 | -4 | 2537
O=C1C2C3C=CC(C3)C2C(=O)N1CC1CCCO1 (stereo not given) | u | 1 | -1 | -16 | 20157*
CCOc1ccc2ccccc2c1C(=O)NCC(c1cccn1C)N1CCCC1 (stereo not given) | x | x | x | -8 | x
O=C(c1ccncc1)N(Cc1cc2ccccc2[nH]c1=O)C1CCCCC1 | -1 | -1 | -1 | -1 | 20954*
Cc1cc([N+](=O)[O-])nn1Cc1c(F)c(F)c(F)c(F)c1F | 10 | -16 | 14 | -1 | 18842*
CCOC(=O)NN=Cc1ccc(OC(=O)c2ccco2)cc1 | x | x | x | -10 | x
Cc1nnc(SC(C)C(=O)Nc2ccc(S(=O)(=O)N3CCCCCC3)cc2)s1 (stereo not given) | 0 | -2 | -1 | -17 | 22908*
O=C1/C(=C/c2ccco2)Oc2c1ccc1c2CN(Cc2ccccn2)CO1 | x | x | x | 97* | x
SMILES | BoNT-A LC inh2 | Anthrax LF prot | BoNT F protease | SSB-PriA inh | Autofluor counter
COc1ccc(CN2CCN(c3ncnc4scc(-c5ccc(F)cc5)c34)CC2)cc1F | x | x | x | 4 | x
COCCn1c(SCC#N)nnc1-c1ccccc1O | -3 | -6 | -6 | -14 | 20776*
CCn1c(=NC(=O)c2ccn(C)n2)sc2cc(F)ccc21 | x | x | x | -2 | x
CCN(CC)c1ccc(/C=C(\C#N)C(N)=O)cc1 | -1 | 3 | -8 | -18 | 3306
CCOC(=O)N1CCN(C(c2cccs2)c2sc3ncnn3c2O)CC1 (stereo not given) | x | x | x | 3 | x
Cn1nc(CN(Cc2ccco2)C(=O)CCSc2ccccc2)c2c1CCC2 | x | x | x | 8 | x
CCC(C)NC(=O)Nc1ccc(Br)cc1 (stereo not given) | 0 | 0 | 0 | -25 | 2256
O=C(c1cccc(C(F)(F)F)c1)N1CCN(c2ccc(-n3cncn3)nn2)CC1 | x | x | x | -18 | x
C=CCNC(=S)NN=C(C)c1cccc(NC(C)=O)c1 | x | x | x | 1 | x
Cn1ccc(C(=O)Nc2nnc(C3CCCCC3)o2)n1 | x | x | x | 10 | x
Fc1ccc(Nc2nc(NCCCn3ccnc3)nc3nc[nH]c23)cc1 | x | x | x | 29* | x
N#Cc1nc(-c2cccs2)oc1NCc1ccc2c(c1)OCO2 | 2 | -8 | 14 | 48* | 3291
Cc1ccc(NC(=O)CSc2ncc(-c3ccccc3)[nH]2)cc1Cl | x | x | x | -2 | x
Oc1ccccc1/C=N/Nc1nccnc1Cl | -2 | -2 | -10 | x | 9470
CCc1ccc2ncc(S(=O)(=O)c3ccc(OC)cc3)c(N3CCN(c4ccc(F)cc4)CC3)c2c1 | x | x | x | -10 | x
CCOc1ccc2nc(N(CCCn3ccnc3)C(=O)c3cccs3)sc2c1 | x | x | x | 40* | x
CC(C)Oc1ccc(C(=O)NCC(=O)O)cc1 | 1 | 0 | -5 | -2 | 4728
CCN(CC)C(=O)c1cnn(-c2ccccc2)c1NC(=O)c1ccccc1F | 6 | -4 | 7 | -10 | 20443*
CCCC1=C(C(=O)OCC)C2(C(=O)Nc3ccccc32)C(C#N)=C(N)O1 (stereo not given) | -1 | 0 | -1 | -12 | 22790*
NC(=O)Cn1nnn(-c2ccc(NC(=O)c3ccc(Br)o3)cc2)c1=O | x | x | x | -5 | x
CC(NS(=O)(=O)c1ccc(F)cc1)C(c1cccs1)N1CCN(C)CC1 (stereo not given) | -3 | 0 | -4 | 4 | 24274*
Cc1nn(-c2cc(C)c3ccccc3n2)c2c1CCC2 | 6 | 0 | 11 | -2 | 20384*
O=C(Nc1ccc(Cl)cc1)N1CCC(c2nc(-c3cccs3)no2)CC1 | u | -3 | -2 | -22 | 24323*
CCn1c(=O)[nH]c2cc(C(=O)N3CCN(c4ccccc4)CC3)ccc2c1=O | u | -6 | 0 | -20 | 22918*
CCN(CC)CCN(C(=O)c1ccc(S(=O)(=O)N(C)C2CCCCC2)cc1)c1nc2c(C)cccc2s1 | -1 | -8 | -8 | 25 | 5783
SMILES | BoNT-A LC inh2 | Anthrax LF prot | BoNT F protease | SSB-PriA inh | Autofluor counter
OCCN(Cc1ccccc1)Cc1cccc(F)c1 | -1 | 1 | 0 | -31 | 20011*
CN1C(=O)CCc2cc(N)ccc21 | x | x | x | 11 | x
CC1CCCN(S(=O)(=O)c2ccc(NC(=O)c3cccc(-n4cnnn4)c3)cc2)C1 (stereo not given) | 1 | -2 | 0 | -7 | 20061*
O=C(CSc1n[nH]c(-c2ccco2)n1)N1c2ccccc2Sc2ccccc21 | 2 | -3 | 2 | 9 | 22111*
N/C(=N/OCC(=O)Nc1cccc2ccccc12)c1nonc1N | -2 | 2 | -3 | x | 17291*
O=C(c1sc2ccccc2c1Cl)N(Cc1ccco1)C1CCS(=O)(=O)C1 (stereo not given) | u | -3 | -4 | -1 | 23946*

Bioassay records: PubChem BioAssay, several laboratories
